Experimental data reported in PubChem BioAssay AID1048 (The Scripps Research Institute Molecular Screening Center, 2008).
Screen size: about 99,000 compounds; about 390 (0.39%) were called active. Only a selection was taken, and actives are over-represented in it overall. Unmarked numbers belong to inactive results. Cut-off read from the data, not from the text of the source: active = TR-FRET ratio above about 2000; inactive = the rest.

Experiment: signal artefacts in PPARgamma/SRC-3 readout – biochemical, TR-FRET ratio, artefact control for PPARgamma SRC-3 recruitment agonists (AID 1048)
Conditions: TR-FRET artefact counter-screen, PPARgamma/SRC-3 format; at 8 µM; hits give high values

First: CC(=O)C1C(c2ccc(Cl)cc2)c2c(n[nH]c2C)CC1(C)O (stereo not drawn)
Second: COC(=O)c1ccc(/C=N/OCC(=O)Nc2cc(F)ccc2F)cc1
The TR-FRET ratio of the first is higher: 1710 for the first, 1390 for the second.

Going from `COc1ccc(NS(=O)(=O)c2cc(NC(=O)C3CCCCC3)ccc2N2CCOCC2)cc1` to `COc1cccc(OC)c1C(=O)NC(=S)Nc1ccc(N2CCOCC2)c(Cl)c1`, the TR-FRET ratio falls from 1510 to 1350.

First: O=C(Nc1ccc([N+](=O)[O-])cc1)C1CC12CCC2 (stereo not drawn)
Second: N/C(Cc1ccc([N+](=O)[O-])cc1)=N\OC(=O)C1CCCCC1
The TR-FRET ratio of the first is lower: 1620 for the first, 1640 for the second.

First: CC(=O)c1ccc(S(=O)(=O)Nc2ccc(C(=O)NCC(c3ccccc3)N(C)C)cc2)cc1 (stereo not drawn)
Second: CCC(C(=O)OCC(=O)Nc1ccc(C(=O)Nc2ccc(OC)cc2)cc1)c1ccccc1 (stereo not drawn)
The TR-FRET ratio of the first is higher: 1580 for the first, 1460 for the second.

Compared with `CC(Sc1cccc[n+]1[O-])C(=O)Nc1cccc(S(=O)(=O)N2CCOCC2)c1` (stereo not drawn), `O=C(COC(=O)c1ccccc1F)Nc1cc(S(=O)(=O)N2CCOCC2)ccc1N1CCCC1` is lower in TR-FRET ratio: 1620 for the first, 1600 for the second.

First: COc1ccc(/C=N/NC(=O)c2ccccc2)cc1OS(=O)(=O)c1ccccc1
Second: O=C(Nc1ccc2ccccc2c1)/C(=C\c1ccc2c(c1)OCO2)NC(=O)c1ccco1
The TR-FRET ratio of the first is higher: 1630 for the first, 1560 for the second.

Going from `COc1cccc(CNC(=O)CCN2C(=S)NC(C)(C)CC2C)c1` (stereo not drawn) to `CCn1nc(C)cc1C(=O)N1CCCC(C(=O)c2cccc(OC)c2)C1` (stereo not drawn), the TR-FRET ratio falls from 1480 to 1380.

First: O=C(Nc1ccc(NC(=O)c2ccco2)c(Cl)c1)c1cccc([N+](=O)[O-])c1
Second: Cc1cccc(OCc2ccc(C(=O)Nc3ccc(F)cc3)cc2)c1
The TR-FRET ratio of the first is higher: 1700 for the first, 1440 for the second.

First: Cc1ccc2[nH]c(C)c(CCNC(=O)NC3CCCCC3)c2c1
Second: CCn1c(=O)cc(SCC(=O)NCCC2=CCCCC2)c2ccccc21
The TR-FRET ratio of the first is lower: 1590 for the first, 1710 for the second.

Going from `CCN(C(=O)COC(=O)/C=C/c1nc2ccccc2s1)C1CCS(=O)(=O)C1` (stereo not drawn) to `CCC(C)N(C(=O)COC(=O)C1C(C(=O)OC)=C(C)NC(C)=C1C(=O)OC)C1CCS(=O)(=O)C1` (stereo not drawn), the TR-FRET ratio rises from 1560 to 1620.

Compared with `COCc1c(C(=O)OCc2c(C)noc2C)oc2ccccc12`, `CCOC(=O)c1c(C)n(C)c2ccc(OC)c(NS(=O)(=O)CC)c12` is lower in TR-FRET ratio: 1630 for the first, 1490 for the second.

Going from `CCN1CCN(C(=O)CCN2C(=O)c3ccccc3C2=O)CC1` to `CN(CC(=O)N1CCN(c2ccccc2)CC1)S(=O)(=O)c1cccs1`, the TR-FRET ratio rises from 1540 to 1700.

Going from `COc1ccc(S(=O)(=O)Nc2cccnc2)c(Cl)c1Cl` to `O=S(=O)(NC1CC1)c1ccc2c3c(cccc13)CC2`, the TR-FRET ratio falls from 1690 to 1560.

Compared with `CCn1ccnc1CN(C)Cc1nc(-c2ccc3c(c2)OCO3)no1`, `CN(C)c1nc(-c2cccnc2)nc(-c2ccc(Cl)cc2)c1C#N` is higher in TR-FRET ratio: 1670 for the first, 1720 for the second.

First: COc1ccc(-n2c(=S)[nH]c3sc4c(c3c2=O)CCc2ccccc2-4)cc1
Second: CCOc1ccc(N2C(=O)CN(c3cccc4ccccc34)C2=S)cc1
The TR-FRET ratio of the first is lower: 1560 for the first, 1810 for the second.

Compared with `O=C(CCN1CCCCC1)N=Nc1c(O)[nH]c2ccccc12`, `O=C(CCc1ccccc1)Nc1ccc(NC(=O)C2CCCCC2)nc1` is lower in TR-FRET ratio: 1900 for the first, 1430 for the second.

Going from `O=C(CSc1cccc[n+]1[O-])NCCCc1ccccc1` to `Cc1ccc(OCC(=O)NNC(=S)NCc2ccccc2)cc1`, the TR-FRET ratio rises from 1360 to 1530.

Compared with `Cn1cnnc1Sc1ccc(CN2CCN(C3CCCC3)C(CCO)C2)o1` (stereo not drawn), `OCCC1CN(Cc2cnc(-c3ccccc3)s2)CCN1CCc1ccccc1` (stereo not drawn) is higher in TR-FRET ratio: 1420 for the first, 1800 for the second.

Going from `CN(c1ccccc1)c1nc(N)c([N+](=O)[O-])c(NCc2ccco2)n1` to `COc1ccc(C(=O)CSc2nnc(-c3ccco3)o2)cc1`, the TR-FRET ratio rises from 1700 to 1800.

Compared with `C/C(N)=C(/C#N)C(=O)COC(=O)CNS(=O)(=O)c1ccc(C)cc1`, `COc1ccc(N2CCN(C(=O)CNS(=O)(=O)c3ccc(C)c(C)c3)CC2)cc1` is lower in TR-FRET ratio: 1640 for the first, 1450 for the second.

First: Cc1c(C(=O)Nc2ccccc2)sc2nc3n(c(=O)c12)CCCCC3
Second: Cc1nc(N2CCN(c3ccccn3)CC2)c2c(C)c(C(=O)Nc3ccc(F)cc3)sc2n1
The TR-FRET ratio of the first is lower: 1500 for the first, 1960 for the second.

First: O=C(CCCn1c(=O)c2sccc2n(CC(=O)NCC2CCCO2)c1=O)NCc1ccco1 (stereo not drawn)
Second: C=CCn1c(CNC(=O)c2ccco2)nnc1SCC(=O)c1ccc(OC)cc1
The TR-FRET ratio of the first is lower: 1480 for the first, 1770 for the second.

First: CCCCN(C(=O)c1ccc(OC(F)(F)F)cc1)c1c(N)n(CCC)c(=O)[nH]c1=O
Second: CCc1ccc(OCC(=O)OCC(=O)c2c(N)n(C)c(=O)n(C)c2=O)cc1
The TR-FRET ratio of the first is higher: 1550 for the first, 1320 for the second.

Going from `CC(=O)c1ccc(NC(=S)N(Cc2ccccc2)C(C)C2CC2)cc1` (stereo not drawn) to `CCc1ccc(NC(=O)CC2C(=O)NCCN2C(=S)Nc2ccccc2)cc1` (stereo not drawn), the TR-FRET ratio falls from 1760 to 1500.

Compared with `CN1CCN(c2ccc(S(=O)(=O)N3CCCCC3)cc2NC(=O)Cc2ccccc2F)CC1`, `CCC(=O)Nc1cc(C(F)(F)F)ccc1N1CCCC1` is higher in TR-FRET ratio: 1600 for the first, 1710 for the second.

Compared with `Cc1cccc(C)c1NC(=O)C1(C)c2cccc[n+]2CC(=O)N1Cc1cccs1` (stereo not drawn), `O=C(CSc1ccc(-c2cccs2)nn1)Nc1ccccc1F` is higher in TR-FRET ratio: 1340 for the first, 1640 for the second.

First: Cc1ccc(C(=O)NC(=S)NCCN2CCOCC2)cc1
Second: O=C(NCCCN1CCOCC1)c1ccc(N2CCCC2)c([N+](=O)[O-])c1
The TR-FRET ratio of the first is higher: 1640 for the first, 1590 for the second.

Compared with `O=C1CCCC(O)=C1N=Nc1ccc2ncsc2c1`, `O=C(c1ccccc1Cl)N(Cc1ccccc1F)N1C(=O)CCCC1=O` is lower in TR-FRET ratio: 1660 for the first, 1570 for the second.

Compared with `Cc1ccc(S(=O)(=O)N2CCOCC2)cc1NC(=O)CSc1nnc(N)s1`, `Cc1cc(C2=NNC(=Nc3ccc(S(=O)(=O)N4CCOCC4)cc3)SC2)c(C)n1CC1CCCO1` (stereo not drawn) is lower in TR-FRET ratio: 1740 for the first, 1650 for the second.

Going from `S=c1[nH]nc(COc2ccccc2)n1-c1ccccc1` to `S=c1[nH]nc(-c2ccccc2)n1/N=C/c1c[nH]c2ccccc12`, the TR-FRET ratio falls from 1490 to 1470.

First: CCOP(=O)(OCC)C(Nc1ccc([N+](=O)[O-])cc1)c1ccc(Cl)cc1 (stereo not drawn)
Second: COc1ccc(C(=O)NNC(=S)NC(=O)c2ccccc2[N+](=O)[O-])cc1
The TR-FRET ratio of the first is higher: 1560 for the first, 1550 for the second.

First: Cc1csc(CN(C)C(=O)CC2C(=O)NCCN2CC(C)(C)C)n1 (stereo not drawn)
Second: CC(C)(C)c1ccc(NC(=O)COC(=O)CCc2nc3ccccc3c(=O)[nH]2)cc1
The TR-FRET ratio of the first is higher: 1590 for the first, 1560 for the second.

First: COc1ccc(C2(CNC(=O)Cc3ccc(OC)c(OC)c3)CCCC2)cc1
Second: COc1cc(CNc2ncn[nH]2)ccc1OCc1ccccc1C
The TR-FRET ratio of the first is lower: 1430 for the first, 1650 for the second.

First: CCN(C(=O)COC(=O)c1cc(NS(=O)(=O)c2ccc(Cl)c([N+](=O)[O-])c2)ccc1O)C1CCCCC1
Second: O=C(COC(=O)c1c2c(nc3ccccc13)/C(=C\c1cccs1)CCC2)Nc1ccccc1Cl
The TR-FRET ratio of the first is lower: 1460 for the first, 1790 for the second.

First: CCN(CC)c1ccc(C(=O)N/N=C(\C)c2cccc(OC)c2)cc1
Second: COc1ccc(C(=O)NNc2cc(C)nc(NNC(=O)c3ccc(OC)cc3)n2)cc1
The TR-FRET ratio of the first is higher: 1500 for the first, 1420 for the second.

Compared with `Cc1cc(C(=O)CC#N)c(C)n1-c1c(C)n(C)n(-c2ccccc2)c1=O`, `Cc1c(C(N)=O)sc2ncn(CCOc3ccccc3)c(=O)c12` is higher in TR-FRET ratio: 1450 for the first, 1550 for the second.

First: CC(C)(C)NC(=O)CN1CCC(NC(=O)C23CC4CC(CC(C4)C2)C3)CC1
Second: CC(C)N1CCC(NC(=O)Nc2ccccc2)CC1
The TR-FRET ratio of the first is lower: 1580 for the first, 1620 for the second.

First: CCOC(=O)C1(CCOc2ccccc2)CCN(C(=O)c2cncs2)CC1
Second: CC(=O)c1cccc(CN2CCC(CO)(Cc3ccccc3)CC2)c1
The TR-FRET ratio of the first is lower: 1510 for the first, 1520 for the second.

Going from `CCOC(=O)N/N=C/c1cccnc1` to `Cc1ccccc1-c1n[nH]c(=S)n1C`, the TR-FRET ratio falls from 1540 to 1470.

First: Cc1cccc(-c2ncc(CN3CCC(CO)(CCCc4ccccc4)CC3)cn2)c1
Second: O=C(Nc1c2c(nc3ccccc13)CCCC2)c1ccccc1Br
The TR-FRET ratio of the first is lower: 1420 for the first, 1760 for the second.

First: Cc1nc(N2CCOCC2)c2c(C)c(C(=O)Nc3ccc(C(F)(F)F)cc3)sc2n1
Second: COc1cc(C(=O)Nc2cc(C(F)(F)F)ccc2N2CCOCC2)ccc1O
The TR-FRET ratio of the first is higher: 1750 for the first, 1560 for the second.

First: COC(=O)c1ccc(C(=O)OC)c(NC(=S)N2CCN(c3ccc(F)cc3)CC2)c1
Second: CC(=O)Nc1ccc(NC(=O)C(C)n2c3ccccc3c3nc(=O)cc(C)n32)cc1 (stereo not drawn)
The TR-FRET ratio of the first is lower: 1500 for the first, 1620 for the second.

First: CC(C)(C)NC(=O)c1ccc(Cn2cc(C(F)(F)F)ccc2=O)cc1
Second: CN1CCC(=NNC(=O)CN(c2cccc(Cl)c2)S(C)(=O)=O)CC1
The TR-FRET ratio of the first is higher: 1730 for the first, 1650 for the second.

Work on `Cc1[nH]nc(SCC(=O)NCC(C)C)c1[N+](=O)[O-]` yielded a TR-FRET ratio of 1720.

For `CCN(CCCNC(=O)CSc1cc(=O)n(C)c2cc(Cl)ccc12)Cc1ccccc1`, the TR-FRET ratio was 2580 (active).
With `Fc1ccc(COc2cccc(-c3n[nH]c(=S)o3)c2)cc1` the TR-FRET ratio was 2970 (active).
For `OCC1(CCc2ccccc2)CCN(Cc2ccc3nsnc3c2)CC1`, the TR-FRET ratio was 2140 (active).
With `Cc1nc(N2CCC(C)CC2)c2c(C)c(C(=O)Nc3cc(F)ccc3C)sc2n1` the TR-FRET ratio was 2360 (active).
For `O=C(COC(=O)c1c2c(nc3ccccc13)CCCC2)c1ccc(Br)s1`, the TR-FRET ratio was 4220 (active).
For `Cc1ccccc1-c1n[nH]c(=S)n1/N=C/c1ccc(-c2ccccc2Br)o1`, the TR-FRET ratio was 2150 (active).
